The values that follow come from PubChem BioAssay (NCATS).

SMILES strings stand for the structures. Records with an inconclusive call do not appear. Values without a mark were called inactive. Calls of active or inactive are those of the source. Calls follow the shape of the dose curve; as a rule, active = well fitted cell-killing curve with a large enough effect; inconclusive = small, poorly fitted or top-dose-only effect, or effect the other way; inactive = no such curve, though single readings can be large or run the other way.
Potency is read from the fitted curve at half-maximal effect.

This assay is described as follows: Viability qHTS for spleen associated tyrosine kinase inhibitor (SYKi) naive MV4-11 cells (AID 1963823). Also: nearly all actives have a fitted effect of over 40% in size. Particulars: MV4-11 AML viability, CellTiter-Glo luminescence, 72 h; series mostly up to 45 µM; viability (% of control): at the top concentration. A digest of the protocol:
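Luminescence from CellTiter-Glo, developed 10 min at room temperature, gave viability of MV4-11 cells never exposed to SYK inhibitor. Cells (500/well) had been incubated with compounds for 72 hr under standard culture conditions.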
A general note: Quantitative high-throughput screening tests each substance at several concentrations.
In the case of `CC(O)(C(=O)C1CC1(CO)COC1OC(CO)C(O)C(O)C1O)C1C(O)CC2C3CC=C4CC(O)CC(O)C4(C)C3C(O)CC21C` (stereo not given), the Potency was 217 nM (active). With `C/C=C/C=C/C=C/C(=O)O[C@@H]1C=C(CO)C(O)(C(=O)O)[C@@]2(C)CCCC(C)(C)[C@H]12` (stereo not given in full), the “viability (% of control)” value is 55% [at 17.3 µM].

With `C=C(C)C(=O)O[C@H]1C[C@@](C)(O)C2(O)CCC(C)(/C=C3/OC(=O)C(COC)=C31)O2` (stereo not given in full), the Potency is 718 nM (active). With `C=CC(C)(CC/C=C(\C)CC/C=C(\C)CC(O)/C=C(\C)C(=O)O)O[C@@H]1O[C@H](CO)[C@@H](O)[C@H](O)[C@H]1O[C@@H]1O[C@H](CO)[C@@H](O)[C@H](O)[C@H]1O` (stereo not given in full), the “viability (% of control)” value is 69.6% [at 17.3 µM]. For `CC1(CO)CCCC2(C)C1C(OC(=O)c1ccccc1)C=C1C(=O)OCC12O` (stereo not given), the Potency is 1800 nM (active). Regarding `COC(=O)CC(C)(O)CC(=O)OCc1ccc(O[C@@H]2O[C@H](CO)[C@@H](O)[C@H](O)[C@H]2O)cc1` (stereo not given in full), the “viability (% of control)” value was 82% [at 17.3 µM]. Still for that read-out and setting: the same measure for `C=C(C)C(O)COc1ccc(CC(=O)O)cc1` (stereo not given): 95.7%.

As to `CO[C@H]1[C@@H](O)[C@H](O[C@H]2CC[C@@]3(C)C(CCC4C3CC[C@]35COC6(COC(=O)C6)C3CCC45O)C2)O[C@@H](C)[C@@H]1OC1OC(CO)C(OC2OC(CO)C(O)C(O)C2O)C(O)C1O` (stereo not given in full), the Potency was 1230 nM (active). Consider `CC(CCC1(O)OC2CC3C4CC=C5CC(O[C@@H]6O[C@H](CO)[C@@H](O[C@@H]7O[C@@H](C)[C@H](O)[C@@H](O)[C@H]7O)[C@H](O)[C@H]6O[C@@H]6O[C@@H](C)[C@H](O)[C@@H](O)[C@H]6O)CCC5(C)C4CCC3(C)C2C1C)CO[C@@H]1O[C@H](CO)[C@@H](O)[C@H](O)[C@H]1O` (stereo not given in full), for which the Potency was 3480 nM (active). As to `CC1(C)CC[C@]2(C(=O)O)CC[C@]3(C)C(=CCC4[C@@]5(C)CC[C@H](O[C@@H]6O[C@H](C(=O)O)[C@@H](O[C@@H]7OC[C@@H](O)[C@H](O)[C@H]7O)[C@H](O)[C@H]6O)C(C)(C)C5CC[C@]43C)C2C1O` (stereo not given in full), the “viability (% of control)” value is 84.2% [at 17.3 µM]. Turning to `CC(C)(C#N)c1ccc(N2C(=O)OCc3cnc4ccc(-c5cnc6ccccc6c5)cc4c32)cc1`, the Potency is 1030 nM (active). In the case of `CC1(C)CCC2(C(=O)OC3OC(CO)C(O)C(O)C3O)CCC3(C)C(=CCC4C5(C)CCC(OC6OC(C(=O)O)C(OC7OC(CO)C(O)C(O)C7O)C(OC7OC(CO)C(O)C(O)C7O)C6O)C(C)(C)C5CCC43C)C2C1` (stereo not given), the viability (% of control) is 77.9% [at 9.25 µM]. Turning to `O=C1NC2CCCCN2C12CCN(CCCN1c3ccccc3CCc3ccc(Cl)cc31)CC2` (stereo not given), the Potency is 10300 nM (active). For the compound `Cc1ccc(-c2c(-c3nn(C)c4ncnc(N5CCC(N6CCCCC6)C5)c34)cnn2C)cc1` (stereo not given), the Potency is 16400 nM (active). Consider `CC1=CC(=O)CC(C)(C)[C@@]1(O)/C=C/C(C)O[C@@H]1O[C@H](CO)[C@@H](O)[C@H](O)[C@H]1O` (stereo not given in full), for which the “viability (% of control)” value is 102% [at 17.3 µM].
